MBNL1-CUG inh: MBNL1-poly(CUG) RNA binding inhibition; Potency, µM (titrated, usually from 57.5 µM), inactives show at the top dose activity change, negative = inhibition, hits mostly inhibitors; TR-FRET MBNL1-His/biotin-(CUG)12 binding, 665/545 ratio; Q9NR56; AID 2675; 280,000 compounds, 0.036% hits; active = well fitted inhibition curve with a large enough effect in the signal ratio, with a control signal flat, not every such curve was filed as active; inconclusive = small, poorly fitted or top-dose-only effect, or effect the other way, or a change in a side signal; inactive = no such curve, though single readings can be large or run the other way; the % refers to the signal ratio; note: potency is the fitted concentration of half-maximal effect; % is set by controls: 0 for no effect and ±100 for the full control effect
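TR-FRET readout: Ex 340 nm, 665/545 nm emission ratio, normalized to buffer-only (basal) and MBNL1-(CUG)12 controls. Complex of MBNL1-His with Biotin-(CUG)12, compounds 92 nM–58 uM, incubated 60 min at room temperature.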
A-T KAP1 phos: potential ataxia-telangiectasia treatment; F2112 A-T fibroblasts, KAP-1 phosphorylation AlphaLISA; neocarzinostatin DNA damage 30 min before lysis; Potency, µM (titrated, usually from 57.5 µM), for inactives: top-dose activation, usual class: activators; 320,000 compounds, 0.19% hits; AID 485349; note: potency is the fitted concentration of half-maximal effect; % of control where 0% means no effect; nearly all actives have a fitted effect of over 45% in size
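ATM-like activity read as KAP-1 phosphorylation via AlphaLISA donor/acceptor antibody pairs after lysis and 6 hr at 25C. Cells were ATM-null patient fibroblasts (F2112, hTERT), dosed 60 min, then exposed to the DSB inducer NCS for 30 min.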
TCR act: activators of T cell receptors; primary human leukocytes, anti-CD3, IL-2 HTRF, 48 h; Potency, µM (doses to about 9.22 µM), for inactives: top-dose activation of IL-2 secretion, hits mostly activators; 330,000 tested, under 10 active; note: % of control where 0% means no effect
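Compounds are tested in HTS on primary human leukocytes co-incubated with a-CD3 beads for 48 hr. IL-2 output is measured by time-resolved FRET.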
ClpP mod: qHTS Assay for Activators of ClpP | 340,000 compounds, 1.9% hits | Potency, µM (titrated, usually from 57.5 µM), for inactives: top-dose activity change, negative = active | purified B. subtilis ClpP, FRET peptide cleavage, 20 min | AID 651965, 2013; active = well fitted falling curve with a large enough effect; inconclusive = small, poorly fitted or top-dose-only effect; inactive = no such curve, though single readings can be large or run the other way; note: potency is the fitted concentration of half-maximal effect; the source files actives as falling curves though it sought activators and does not explain the sign; nearly all actives have a fitted effect of over 65% in size
Target sequence (P80244 whole entry, looked up): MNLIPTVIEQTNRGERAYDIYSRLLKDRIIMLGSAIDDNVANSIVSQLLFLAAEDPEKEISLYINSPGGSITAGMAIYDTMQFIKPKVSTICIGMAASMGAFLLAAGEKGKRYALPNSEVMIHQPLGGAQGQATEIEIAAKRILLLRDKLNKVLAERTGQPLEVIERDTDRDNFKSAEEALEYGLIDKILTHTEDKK
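Purified B. subtilis ClpP, 10 microg/mL final in Tris/HCl pH8 with KCl, BSA, glycerol and Tween-20, cleaved an Abz/nitrotyrosine-quenched decapeptide. Fluorescence (ex 320, em 430) was read at 0 and 20 min at room temperature. Delta was normalized to 5.8 microM ADEP and DMSO/no-enzyme controls.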
GRP78 ERSR act: inducers of ER stress response in human glioma cells; U87-MG GRP78 promoter luciferase reporter, 16 h; Potency, µM, for the others: top-dose activation, hits mostly activators; 420,000 compounds, 0.02% hits; AID 602332; note: potency is the fitted concentration of half-maximal effect; series mostly up to about 76 µM; % of control where 0% means no effect; nearly all actives have a fitted effect of over 35% in size
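Stably transfected U87-MG human glioma cells carrying a GRP78-based luminescent sensor were seeded at 1000 cells/well, pin-dosed with compounds and incubated 16 h. Luciferase reagent was then added, and end-point luminescence was read after 10 min at room temperature.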
Mito fusion act: blocks mitochondrial division or promotes mitochondrial fusion; 320,000 compounds, 0.23% hits; Potency, µM (doses to about 46.1 µM), for inactives: at the top dose growth rescue (activation), most hits filed as activators; S. cerevisiae fusion-defective mutant growth rescue, CellTiterGlo 48 h; note: potency is the fitted concentration of half-maximal effect; % of control where 0% means no effect; nearly all actives have a fitted effect of over 45% in size
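Read-out: ATP-based luminescence (CellTiterGlo, 10 min ambient) reporting growth of fusion-defective ts yeast after 48 hours at 37C on glycerol/ethanol YPEG medium in the presence of compound.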
* hit, by the source's call; ? = inconclusive; · = no result shown; [ ] = dose if it differs, or a comment. Rows were chosen to be rich in hits. Some 1.8% of all compounds tested hit in one or more screens of this group. Unless noted, calls come from the whole dose curve; as a rule, active = well fitted curve in the direction sought with a large enough effect; inconclusive = small, poorly fitted or top-dose-only effect, or another doubt; inactive = no such curve, though single readings can be large; an effect the other way counts as inactive or inconclusive.

SMILES	MBNL1-CUG inh	A-T KAP1 phos	TCR act	ClpP mod	GRP78 ERSR act	Mito fusion act
Cc1ccc(-c2nc3sc(C(N)=O)c(N)c3c3c2CCCC3)cc1	70.5%	20.8%	0.6%[46.1 µM]	-20.0%	-1.2%	?
C[Se]CC[C@H](N)C(=O)O	·	·	·	·	-4.1%	·
Cc1ccccc1OCc1nc(-c2ccc(NC(=O)c3ccco3)cc2)no1	2.5%	-2.5%	-6.0%[46.1 µM]	28.2µM*	-6.0%	16.1%
CN(c1cccc(F)c1)c1cc2c(c3c1ccn3C)C1CCC2C1 (configuration not stated)	·	·	·	8.91µM*	-5.7%	·
CCCCC/C=C\C=C\[C@H](O)CCCCCCCC(=O)O	·	·	·	·	-4.6%	·
COc1cccc(-c2c(-c3ccccc3OC)ncn2Cc2cccc(-c3ccccc3)c2)c1	·	·	·	28.2µM*	·	·
COc1ccc(C2CC(c3ccccc3)=NN2c2ccc(/C=N/NC(=O)c3ccncc3)cc2)cc1 (configuration not stated)	9.0%	-1.0%	1.0%	-0.1%	9.6%	17.7%
CCN(CC)CCCNC(=O)c1ccc2c(c1)NC(=O)C(CS(=O)(=O)Cc1cccc(Br)c1)N2 (configuration not stated)	·	·	·	3.55µM*	0.3%	·
COc1ccccc1-c1cn(-c2ccccc2)c(=S)[nH]1	4.0%	28.1%	-2.6%	?	-1.3%	-0.3%
COc1cccc(Cn2cnc(-c3ccccc3OC)c2-c2ccco2)c1	·	·	·	-17.8%	·	·
Clc1ccc(Cl)c(OCc2cc(-c3ccccc3Cl)on2)c1	-0.2%	3.3%	0.6%	14.1µM*	-5.2%	-1.5%
Cc1cccc(S(=O)(=O)c2c(N)n(-c3ccccc3)c3nc4ccccc4nc23)c1	-0.5%	3.1%	4.1%[46.1 µM]	14.1µM*	-5.3%	9.5%
CCOc1cc2[nH]c(=O)n(CCCC(=O)NCc3ccco3)c(=O)c2cc1OCC	-11.4%	-4.3%	-3.1%	25.1µM*	-0.1%	-1.8%
COc1ccc(-c2nc(CCNC(=O)c3cccs3)cs2)cc1OC	·	·	·	28.2µM*	-5.0%	·

Screens as filed in PubChem.
